GluA2 TARP mod = modulates AMPAR-stargazin complexes; O88602+P19491; AID 1259245; 40,000 tested, 3.5% active; calls only at 30 µM; HEK293 GluA2+stargazin, membrane potential dye (FDSS), glutamate EC50; hits were called plate by plate, in both directions;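 active = any of four per-well response measures lying three or more SD from its plate-wide compound average, in either direction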
GIRK2 activator = GIRK2 channel activators by thallium flux; HEK293 GIRK2/NPY4 cells, thallium flux fluorescence; activation (% efficacy), % for hits at 37.5 µM; 34,000 tested, under 10 active;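 active = primary screen hit, no activity in plain HEK293 cells, and in GIRK2-only cells above 5% efficacy rising with concentration; inactive = the rest, including fluorescent compounds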;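 note: efficacy is normalized control-subtracted fluorescence 15 s after thallium addition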
An asterisk follows results filed as active. The sample as a whole holds a higher share of hits than the screen did.

Results for CS(=O)(=O)c1ccc(CC(=O)Nc2ccc(Cl)cc2C(=O)c2ccccc2Cl)cc1 ?
GluA2 TARP mod: active

What do the screens show for `O=C(NCC1CCN(C(=O)Oc2ccccc2)CC1)NC(c1ccccc1)c1ccccc1`?
GluA2 TARP mod: inactive; GIRK2 activator: inactive

What do the screens show for `Cc1ccc(NC(=O)NCC2CCN(C(=O)Oc3ccccc3)CC2)cc1C`?
GluA2 TARP mod: active; GIRK2 activator: inactive

How did O=C(COc1ccc(Cl)cc1)N(CCN1CCOCC1)c1nc2c(F)cccc2s1 do in these assays?
GluA2 TARP mod: inactive; GIRK2 activator: inactive

Results for CCS(=O)(=O)c1ccc(CC(=O)Nc2ccc(Cl)cc2C(=O)c2ccccc2)cc1 ?
GluA2 TARP mod: inactive

What do the screens show for `O=C(NCC#CCN1CCCCC1)c1cccc(Cl)c1`?
GluA2 TARP mod: inactive

From PubChem
